According to PubChem BioAssay AID938 (National Center for Advancing Translational Sciences (NCATS), 2007):
Values joined by “and” are separate entries in the source; they are usually repeats but may differ in a detail not shown here. Equal values may be shown once. Hit rate of the full screen: of about 73,000 compounds, about 1,800 (2.5%) were called active. Not shown: some 13% with an inconclusive outcome. The entries come from a sample that favours actives as a whole. Unmarked numbers belong to inactive results. The call rests on the fitted dose curve; in most records, active means well fitted activation curve with a large enough effect; inconclusive means small, poorly fitted or top-dose-only effect; inactive means no such curve, though single readings can be large or run the other way.
Potency means the concentration at half of the fitted maximal effect.

Assay: qHTS Assay for Agonists of the Thyroid Stimulating Hormone Receptor: Activators of Intracellular cAMP Concentrations in Parental HEK 293; further: nearly all actives have a fitted effect of over 55% in size; on activation: % of control where 0% means no effect
Conditions: parental HEK293 CNG cAMP sensor, membrane potential fluorescence; series mostly up to 57.1 µM; activation: at the top concentration
Method in brief: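 Counterscreen for endogenous-receptor signalling: CNG-channel HEK 293 cells report cAMP rise by membrane depolarization. After 60 min dye equilibration with 100 uM RO 20-1724, compounds incubated 30 min before bottom-read fluorescence at 590 nm.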
For `CCc1nc(Nc2ccc3nccnc3c2)c2oc3ccccc3c2n1`, the “activation” value was 3.36%.
For `O=C(CSc1nnc(-c2cccnc2)n1Cc1ccco1)c1ccc(Cl)cc1`, the “activation” value was 19.9%.
For `Nc1nonc1-c1nc2ccccc2n1CCC(=O)O`, the “activation” value was 2.08%.
With `COC(=O)c1ccc(NCC(=O)c2ccccc2)cc1` the “activation” value was 7.18%.
With `CC(=O)N1CCN(c2ccc(NCc3ccc(C(C)C)cc3)cc2)CC1` the Potency was 3.98 µM (active).
With `Cn1cccc1C(=O)N1CCC[C@@]2(CCN(Cc3nccs3)C2)C1` the “activation” value was 1.41%.
With `CC(C)C(c1nnnn1C1CCCC1)N1CCN(c2ccccc2F)CC1` (stereo not drawn) the Potency was 15.8 µM (active).
Compound `Cc1cc(C)cc(C#CC2C=CC(Oc3ccc(C4CCCC4)cc3)C(CO)O2)c1` (stereo not drawn) has an activation of 16.7% [at 11.4 µM].
`O=C1OCCC=C1[C@@H](O)CCc1ccccc1` showed an activation of -4.2% [at 11.4 µM].
With `O=c1c2ccccc2nnn1CSc1nc2sc3c(c2c(=O)n1CC1CCCO1)CCC3` (stereo not drawn) the “activation” value was 24.9%.
For `CCC1Oc2ccc(Cl)cc2N(CC(=O)O)C1=O` (stereo not drawn), the “activation” value was 9.51%.
With `O=C(Nc1cccc(NC(=O)N2CCN(c3ccccc3)CC2)c1)N1CCN(c2ccccc2)CC1` the “activation” value was -10.9%.
In the case of `N#Cc1cc2[nH]c(=O)c(=O)[nH]c2cc1[N+](=O)[O-]`, the “activation” value is reported as 2.14%.
`C[C@@H]1/C=C\CC(=O)OC[C@H]2O[C@@H](C=C[C@@H]2O)[C@H](C)/C=C\CC(=O)OC[C@H]2O[C@H]1C=C[C@@H]2O` showed an activation of -6.65% [at 11.4 µM].
In the case of `CC(C)[C@@H](OCc1ccccc1)[C@H](C)/C=N\OC[C@@H](C)[C@H](OCc1ccccc1)C(C)C`, the activation is reported as 2.03% [at 11.4 µM].
For `COc1cc(Cl)c(S(=O)(=O)n2cnc(C)c2)cc1Cl`, the activation was 12.1% [at 11.4 µM].
With `C[C@@H]1O[C@@H](O[C@@H]2[C@@H](O)[C@H](OCCc3ccc(O)c(O)c3)O[C@H](CO[C@@H]3O[C@H](CO)[C@@H](O)[C@H](O)[C@H]3O)[C@H]2OC(=O)/C=C/c2ccc(O)c(O)c2)[C@H](O)[C@H](O)[C@H]1O` the “activation” value was 23.7%.
`COc1cccc([C@H](O)Cn2cc(-c3ccc(CON=C(C)C)cc3)nn2)c1` showed an activation of 14.1% [at 11.4 µM].
With `Fc1ccc(Cn2nnnc2C(c2cccs2)N2CCCCCC2)cc1` (stereo not drawn) the Potency was 31.6 µM (active).
In the case of `CCOc1ccccc1C(=O)NCc1ccco1`, the “activation” value is reported as 22.2%.
With `CCc1cc(=O)oc2cc(OCC(=O)N3CCCc4ccccc43)ccc12` the “activation” value was -4.75%.
With `COc1ccccc1NC(=O)C1=C(C)Nc2nnnn2C1c1cccc(Br)c1` (stereo not drawn) the “activation” value was -0.777%.
For `Cc1ccc(C(=O)Nc2ccccc2C(=O)NC2CCCCC2)cc1S(=O)(=O)N1CCOCC1`, the Potency was 15.8 µM (active).
With `c1ccc(CSc2nnc(-c3ccco3)n2Cc2ccccc2)cc1` the Potency was 15.8 µM (active).
Work on `CO[C@H]1COC(=O)[C@@H](OCc2ccccc2)/C=C\[C@H](C)[C@@H](OC)COC(=O)[C@H](OCc2ccccc2)/C=C\[C@@H]1C` yielded an activation of -2.98% [at 11.4 µM].
For `Cc1noc(C)c1CSc1nc2cc(S(=O)(=O)N3CCOCC3)ccc2o1`, the “activation” value was 0.104%.
For `CC(C)[C@H](CO)Nc1nc(Nc2cc(N)cc(Cl)c2)c2ncn(C(C)C)c2n1`, the “activation” value was -33.1%.
For `CCC[C@@H]1C[C@@]1(CCC)C(NC(=O)c1ccc(-c2ccccc2)cc1)c1cccc(Cl)c1` (stereo partly drawn), the “activation” value was -2.94%.
In the case of `CN(C(=O)CSc1nnnn1-c1ccccc1)C1CCCCC1`, the “activation” value is reported as 20.6%.
With `O=C(CSc1nnc(-c2ccccc2)o1)N1CCOCC1` the “activation” value was -5.4%.
For `Cc1cccc2cc(CN(Cc3cccs3)C(c3nnnn3C3CCCC3)C(C)C)c(=O)[nH]c12` (stereo not drawn), the “activation” value was 20.4%.
With `COc1ccc(C(=O)N2CCC3(CCCN(C(c4ccccc4)c4ccccc4)C3)CC2)cc1` the “activation” value was 20.6%.
For `COC(=O)c1c(NC(=O)CSc2nc3c(c(=O)n(C)c(=O)n3C)n2C(C)C)sc(C)c1C`, the “activation” value was 5.47%.
With `S=c1c2[nH]cnc2ncn1CCSc1ncnc2nc[nH]c12` the activation was -1.69% [at 11.4 µM].
With `COC(=O)C1=C(C)N(Cc2ccccc2)C2=C3C(=O)N(c4ccccc4)C(=O)C3[C@@](O)(C(=O)OC)C(=O)N2C1c1ccccc1` (stereo partly drawn) the activation was 9.18% [at 11.4 µM] and 2.67% [at 11.4 µM].
In the case of `CC(C)(C)NC(=O)c1cc(NC(=O)c2ccco2)cc(NC(=O)c2ccco2)c1`, the “activation” value is reported as 2.66%.
In the case of `Fc1ccc(-c2nnc(CSc3nnc(-c4ccc5c(c4)OCO5)o3)o2)cc1`, the Potency is reported as 25.1 µM (active).
For `CCCCn1c(SCC(=O)NCC2CCCO2)nc2ccc(N3CCOCC3)cc2c1=O` (stereo not drawn), the “activation” value was 2.7%.
In the case of `COCCn1c(C)cc(C(=O)CSc2ncnc3sc4c(c23)CCC4)c1C`, the “activation” value is reported as 21.4%.
With `Cc1cccc(C)c1NC(=O)CCCSc1nnc(-c2ccco2)n1-c1ccccc1` the Potency was 20 µM (active).
For `COc1ccc(-c2nn3c(-c4ccccc4)nnc3s2)cc1OC`, the “activation” value was 28.3%.
In the case of `CCOC(=O)c1nnn(-c2nc(OC)nc(N(C)C)n2)c1-c1ccccc1`, the “activation” value is reported as 19.1%.
For `COc1cc2c(cc1OC)C(c1ccc(C)o1)CC(=O)N2` (stereo not drawn), the “activation” value was -0.178%.
For `CCCn1c(-c2ccc(F)cc2)nc2c(NCC3CCCN3CC)nc(C)nc21` (stereo not drawn), the Potency was 15.8 µM (active).
In the case of `N/C(=N\c1nc2ccccc2o1)NC(=O)C(Cc1ccccc1)N1C(=O)c2ccccc2C1=O` (stereo not drawn), the “activation” value is reported as 6.18%.
In the case of `Cc1nc2c(c(=O)n1Cc1ccco1)c1nc3ccccc3nc1n2Cc1ccccc1`, the “activation” value is reported as 27.8%.
For `O=C(c1csnn1)N1CCC[C@@]2(CCN(c3cccc(-c4ccccc4)c3)C2)C1`, the “activation” value was 3.98%.
With `Cc1noc(C)c1-c1nc(Nc2ccccc2)c2ccccc2n1` the “activation” value was -3.31%.
For `COc1ccc(-c2nc3cnc(N(C)C)nc3n(Cc3cccs3)c2=O)cc1`, the “activation” value was 2.64%.
In the case of `CCS(=O)(=O)N1CCN(C(=O)c2cccs2)CC1`, the “activation” value is reported as 1.24%.
With `CC1(C)CC(=O)C=C(NCCCNC2CCCCC2)C1` the “activation” value was 11.9%.
For `O=C(c1cccc(F)c1)N1CCC2(CCCN(Cc3ccncc3)C2)CC1`, the “activation” value was 24.7%.
In the case of `CC[C@@H]1Cc2cc(O)ccc2C2=C1c1ccc(O)cc1C[C@H]2CC`, the Potency is reported as 6.31 µM (active).
In the case of `CCCCOc1ccc(-c2nnc(-c3ccco3)o2)cc1`, the Potency is reported as 20 µM (active).
For `CC12CCC(C(=O)N3CCN(c4ncccn4)CC3)(c3nc4ccccc4nc31)C2(C)C` (stereo not drawn), the “activation” value was 12.7%.
For `O=C(c1cc(C(F)(F)F)cc(C(F)(F)F)c1)N1CCC[C@@]2(CCN(c3ccccn3)C2)C1`, the Potency was 15.8 µM (active).
For `O=C1C(c2ccccn2)=[N+]([O-])c2ccccc21`, the “activation” value was 4.84%.
For `CNc1nc(-c2ccccc2OC)nc2ccccc12`, the “activation” value was -50.8%.
